# Test results reported in PubChem BioAssay AID1259422 (The Scripps Research Institute Molecular Screening Center, 2018).
# Hit rate of the full screen: of about 640,000 compounds, about 9,300 (1.5%) were called active. For the sample, actives were picked, then their nearest neighbours and some compounds at random. A number with no mark means an inactive call. Rule as the data show it: active = inhibition above about 32%; inactive = the rest.
# Experiment: TEAD-YAP interaction inhibition, primary screen, TEAD-YAP interaction inhibitor project, luminescence, HEK-TIYL cells (AID 1259422);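 also: 0% = median of test compound wells and 100% = reference inhibitor wells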
# Details: TEAD-Gal4/YAP UAS-luciferase luminescence, at 9.12 µM, stronger effect = higher value
row,Compound,inhibition
1,CCc1nc(SCC(N)=O)c2c3c(sc2n1)CCCC3,-22.7%
2,CC(=O)NC1=NN(C(C)=O)C(C)(c2ccc(Cl)s2)S1 (configuration not stated),63.5% (active)
3,CCOc1cccc2sc(N3CCOCC3)nc12,-1.73%
4,CCCCC(=O)NC1(C(F)(F)F)C(=O)N(C2CCCCC2)C(C)=C1C(=O)OCC (configuration not stated),18.5%
5,CC(C)c1nnc(NC(=O)CCN2C(=O)C3C4C=CC(C4)C3C2=O)s1 (configuration not stated),-6.27%
6,CN(C)C(=O)c1cc(CNCCCc2ccccc2)cc(NC(=O)c2ccccn2)c1,-3.43%
7,Cc1cc(C)c(OCC(O)Cn2c(C)nc3ccccc32)c(C)c1 (configuration not stated),35.1% (active)
8,CCN1/C(=C/c2ccc3cc(C)ccc3[n+]2CC)Sc2ccc(-c3ccccc3)cc21,88.8% (active)
9,CC1CCc2c(sc(NC(=O)c3cc4ccccc4oc3=O)c2C#N)C1 (configuration not stated),11.2%
10,CCN(CC)c1ccc(NC(=O)c2ccccc2O)cc1,-31.2%
11,Cn1nnnc1-c1ccc(Nc2nccc(-c3ccc(N4CCC(O)CC4)c(C#N)c3)n2)cc1,37.5% (active)
12,CC(C)(C)NC(=O)c1cc2nc(-c3ccco3)cc(C(F)(F)F)n2n1,-0.09%
13,Cc1ccccc1NC(=O)CCC(=O)OCC(=O)c1ccc([N+](=O)[O-])cc1,7.47%
14,O=C(Nc1cc(F)cc(F)c1)c1cccs1,-5.52%
15,COCCNC(=O)c1ccc(Sc2ccc(OC)cc2)c([N+](=O)[O-])c1,-17%
16,O=C(CSc1nnc(NC(=O)C2CCC2)s1)NCc1cccs1,5.18%
17,COc1cccc(/C=C/C(=O)c2cc3ccccc3oc2=O)c1,-6.12%
18,C/C(CC(=O)NC1CCCC1)=N\NC(=O)COc1cccc(C)c1,-8.3%
19,CCOC(=O)C1CCCCN1Cc1cc(Br)ccc1O (configuration not stated),7.45%
20,COC(=O)CSc1nnc2c3ccccc3n(CCc3ccccc3)c2n1,-5.74%
21,Cn1c2c(c(=O)n(C)c1=O)C(c1ccc(F)cc1)C1=C(COC1=O)N2 (configuration not stated),13.2%
22,N#Cc1ccccc1S(=O)(=O)Nc1ccc(Cl)cc1,7.64%
23,O=C(c1cc(-c2ccncc2)nc2ccccc12)N1CCN(c2ccccc2)CC1,57% (active)

row,Compound,inhibition
1,COC(=O)CCNc1ccc2c(c1)OCCO2,33.2% (active)
2,CNC(=O)c1ccccc1Nc1cc(NC(=O)C2(c3ccccc3)CC2)ncc1C(F)(F)F,-1.5%
3,Fc1ccc(Nc2ncnc3ccc(I)cc23)cc1,25.1%
4,CCOc1ccccc1NS(=O)(=O)c1ccc2c(c1)NC(=O)C(C)C(=O)N2 (configuration not stated),-5.49%
5,CC(=O)c1ccc(NC(=O)c2sc3nc4n(c(=O)c3c2C)CCCCC4)cc1,-3.85%
6,COc1ccccc1-n1cnc2cc(NC(=O)c3ccccc3)ccc21,38% (active)
7,COc1ccc2c(c1)CC(C(=O)Nc1ccc(-c3ccncc3)cc1OC(C)CN(C)C)CO2 (configuration not stated),-0.11%
8,CC(=O)c1ccc(N2CCN(C(=O)Cn3ncc4c3-c3cc(C)ccc3OC4)CC2)cc1,-3.87%
9,CC(C)C(=O)N=C1N=C2C=CC(Cl)=CN2Cc2ccccc21,-43.4%
10,COC(=O)c1cccc(NS(=O)(=O)c2ccc3ccccc3c2)c1C,-7.45%
11,COc1cccc(OC)c1C(=O)N1CCN(c2cccc(C)c2C)CC1,4.01%
12,COc1ccc(-c2cc(C(=O)N3CCCCC3)no2)cc1,6.05%
13,COc1cccc(NC(=O)Cn2c3ccccc3c(=O)c3cc(Cl)ccc32)c1,1.55%
14,Cn1ncc2c(NCc3cccnc3)ncnc21,3.93%
15,O=C(Nc1ccc2c3c(cccc13)CC2)c1cc([N+](=O)[O-])cc([N+](=O)[O-])c1,-9.02%
16,Cc1cc(Nc2ccc3c(c2)OCO3)nc(Nc2cccc(N(C)C)c2)n1,2.34%
17,CCN(CC)C(=O)C1CCCN(c2cc(NCc3ccccc3)ncn2)C1 (configuration not stated),-14.4%
18,COc1ccccc1N1CCN(C(=O)COc2ccc(Cl)cc2C)CC1,58.5% (active)
19,O=C(Cc1cccc2ccccc12)Nc1ccccc1-c1nc2ccccc2s1,4.57%
20,O=C(CSCC(=O)N1CCCC1)Nc1nc(-c2ccc(Cl)s2)cs1,-0.25%
21,O=C(CN1C(=O)c2ccccc2C1=O)Nc1ccc(O)cc1,-11.7%
22,CCOC(=O)c1c(-c2ccccc2)csc1NC(=O)CNCC(C)C,-3.7%
23,CC(C)n1cnc2c(NCCCN3CCCC3=O)nc(Nc3ccc(-n4ccnc4)cc3)nc21,44.4% (active)

row,Compound,inhibition
1,CC1CCc2sc(NC(=O)c3ccccc3F)c(C#N)c2C1 (configuration not stated),-31.8%
2,COc1ccccc1NC(=O)Nc1nnc(CSCc2ccc(F)cc2)s1,11.6%
3,COC(=O)c1cc(NC(=O)Nc2cc(Cl)ccc2OC)cc(C(=O)OC)c1,0.04%
4,O=C(OC1CCS(=O)(=O)C1)c1ccccc1 (configuration not stated),-9.29%
5,CNC(=O)c1ccccc1Nc1cc(NC(=O)Cc2ccc(F)c(F)c2)ncc1C(F)(F)F,65.4% (active)
6,Cc1ccc(S(=O)(=O)n2nc(C#N)c(C#N)c2N)cc1,-5.77%
7,NC(=O)c1c(NC(=O)c2ccc(Br)o2)sc2c1CCCC2,3.19%
8,O=C(c1ccco1)N1CCN(c2nccn3c(-c4cccc(O)c4)cnc23)CC1,-3.76%
9,COc1ccccc1-n1nnc(C(=O)N2CCCCC2)c1N,-0.58%
10,COC(=O)C1=CN(Cc2ccc(F)cc2)C=C(C(=O)OC)C1c1ccc(C)s1,3.1%
11,O=C(NCCCN1CCCC1=O)c1ccc2c(c1)N(Cc1ccccc1)C(=O)CS2=O (configuration not stated),-1.97%
12,COc1ccc(OCC(=O)c2ccc(F)cc2)c(C#N)c1,-65.6%
13,COc1ccccc1N1CCN(S(=O)(=O)c2ccc(F)c(C(=O)Nc3ccc(C(C)C)cc3)c2)CC1,-4.13%
14,c1ccc(-c2noc(-c3cccs3)n2)nc1,33.7% (active)
15,COc1cc(C(=O)Nc2ccc(C(=O)O)cc2)c2ccccc2n1,-2.83%
16,C=C(C)CONC(=O)c1cnc2scc(C(C)(C)C)n2c1=O,-7.08%
17,CC1=C(C(=O)OCc2ccccc2)C(c2cccc([N+](=O)[O-])c2)C2=C(CC(c3cccs3)CC2=O)N1 (configuration not stated),58.1% (active)
18,CC(C)(C)NC(=O)c1cnn2c(C(F)(F)F)cc(-c3ccc(F)cc3)nc12,6.73%
19,O=C(Nc1ccc2[nH]ncc2c1)c1cccnc1OC1CCCN(Cc2ccccc2)C1 (configuration not stated),-3.88%
20,Oc1c(CN2CCN(c3cccc(Cl)c3)CC2)cc(Br)c2cccnc12,5.69%
21,COc1ccc(/C=C2/C(=N)N3C(=NC2=O)SN=C3S(=O)(=O)C(C)C)cc1OC,-1.31%
22,CCN1C(=O)/C(=C\c2cc(C)n(-c3ccccc3)c2C)C(C(=O)OC)=C1C,36.6% (active)
23,CCCNC(=O)Cn1c(=O)oc2cc(Cl)ccc21,1.41%

row,Compound,inhibition
1,COc1ccccc1-n1nnc(C(=O)NC2CCCc3ccccc32)c1N (configuration not stated),45.5% (active)
2,CCN(CC)CCCNC(=O)c1ccc(Cn2c(=S)[nH]c3cc4c(cc3c2=O)OCO4)cc1,-11.4%
3,CCOc1ccccc1-n1c(=S)sc2c(=O)n(-c3ccccc3C)c(SCC#N)nc21,-7.3%
4,COc1ccc(-c2c(Nc3cccc(C)c3)c(=O)c2=O)cc1,4.83%
5,CCCCN(C)Cc1c(O)c(Cl)cc2c(C)cc(=O)oc12,6.72%
6,Nc1nc(Nc2ccc(N3CCOCC3)cc2)cc(-c2ccc3[nH]ccc3c2)n1,-4.34%
7,CSCCOC(=O)c1[nH]c2c(c1C)C(=O)CC(c1cccs1)C2 (configuration not stated),45.5% (active)
8,O=C1C2CC=CCC2C(=O)N1c1ccc(N2C(=O)C3CC=CCC3C2=O)c(Cl)c1 (configuration not stated),9.86%
9,Cn1c(-c2ccc(F)cc2Cl)c(C(=O)O)c2ccccc2c1=O,5.25%
10,CC(C)n1c(C2COc3ccccc3O2)nc2ncc(-c3ccncc3)cc21 (configuration not stated),33% (active)
11,COc1cc(Nc2nc(-c3ccc(C(=O)NC4CC4)cc3)nc3c2ncn3-c2ccsc2)cc(OC)c1OC,22.8%
12,CN(C(=O)c1cccs1)C(Cc1ccccc1)C1CCN(C(=O)C2CCOC2)CC1 (configuration not stated),-13%
13,c1ccc2c(Nc3nc(NCCN4CCOCC4)c4ncn(-c5ccsc5)c4n3)nccc2c1,19.8%
14,COc1ccc(/C=C2\SC(=O)N(Cc3ccc(C(=O)O)cc3)C2=O)cc1,1.76%
15,CCOC(=O)c1ccccc1Nc1nc(-c2ccc(OC)cc2)no1,8.95%
16,COc1ccc(S(=O)(=O)N2CCc3ccccc3C2)cc1Cl,14.1%
17,Oc1c(C(Nc2ccccn2)c2cccnc2)ccc2cccnc12 (configuration not stated),14.9%
18,Cc1cccc(NC(=O)Cn2c(-c3cccs3)noc2=O)c1,33.3% (active)
19,Cc1cc(=O)oc2c(OC(=O)c3cc4ccccc4o3)c(OC(=O)c3cc4ccccc4o3)ccc12,-3.97%
20,O=C1CCCN1CCCNc1nc(Nc2ccncn2)nc2c1ncn2-c1ccsc1,50.5% (active)
21,CC(C)(C)c1nc2ccccc2c2nn(CC(=O)N3CCNC(=O)C3(C)C)c(=O)n12,-10.6%
22,COCCNC(=O)c1oc2ccc3c(c2c1C)C(=O)CC1(CCCC1)O3,-23.1%
23,CC(CCc1ccco1)NC(=O)C1CCN(c2nc3ccccc3n2C)CC1 (configuration not stated),9.58%
